# Test results: the supplement of paper PMC11732987, “Enantioselective OTUD7B fragment discovery through chemoproteomics screening and high-throughput optimisation” (Communications Chemistry, 2025)
# Unmarked numbers belong to inactive results.
# Legend:
# Test in all cases: log2 ratio of Biotin-Ahx-Ub-VS probe labelling (fragment/DMSO); higher = less target engagement (more negative = stronger competition), active = hit call of the paper (q ≤ 0.05, log2 ratio ≤ -1)
# Settings in all cases: compound concentration: 200 uM; treatment time: 3 h
# ALG13 = target: T1, ALG13 (UniProt Q9NP73)
# T1 sequence (whole entry): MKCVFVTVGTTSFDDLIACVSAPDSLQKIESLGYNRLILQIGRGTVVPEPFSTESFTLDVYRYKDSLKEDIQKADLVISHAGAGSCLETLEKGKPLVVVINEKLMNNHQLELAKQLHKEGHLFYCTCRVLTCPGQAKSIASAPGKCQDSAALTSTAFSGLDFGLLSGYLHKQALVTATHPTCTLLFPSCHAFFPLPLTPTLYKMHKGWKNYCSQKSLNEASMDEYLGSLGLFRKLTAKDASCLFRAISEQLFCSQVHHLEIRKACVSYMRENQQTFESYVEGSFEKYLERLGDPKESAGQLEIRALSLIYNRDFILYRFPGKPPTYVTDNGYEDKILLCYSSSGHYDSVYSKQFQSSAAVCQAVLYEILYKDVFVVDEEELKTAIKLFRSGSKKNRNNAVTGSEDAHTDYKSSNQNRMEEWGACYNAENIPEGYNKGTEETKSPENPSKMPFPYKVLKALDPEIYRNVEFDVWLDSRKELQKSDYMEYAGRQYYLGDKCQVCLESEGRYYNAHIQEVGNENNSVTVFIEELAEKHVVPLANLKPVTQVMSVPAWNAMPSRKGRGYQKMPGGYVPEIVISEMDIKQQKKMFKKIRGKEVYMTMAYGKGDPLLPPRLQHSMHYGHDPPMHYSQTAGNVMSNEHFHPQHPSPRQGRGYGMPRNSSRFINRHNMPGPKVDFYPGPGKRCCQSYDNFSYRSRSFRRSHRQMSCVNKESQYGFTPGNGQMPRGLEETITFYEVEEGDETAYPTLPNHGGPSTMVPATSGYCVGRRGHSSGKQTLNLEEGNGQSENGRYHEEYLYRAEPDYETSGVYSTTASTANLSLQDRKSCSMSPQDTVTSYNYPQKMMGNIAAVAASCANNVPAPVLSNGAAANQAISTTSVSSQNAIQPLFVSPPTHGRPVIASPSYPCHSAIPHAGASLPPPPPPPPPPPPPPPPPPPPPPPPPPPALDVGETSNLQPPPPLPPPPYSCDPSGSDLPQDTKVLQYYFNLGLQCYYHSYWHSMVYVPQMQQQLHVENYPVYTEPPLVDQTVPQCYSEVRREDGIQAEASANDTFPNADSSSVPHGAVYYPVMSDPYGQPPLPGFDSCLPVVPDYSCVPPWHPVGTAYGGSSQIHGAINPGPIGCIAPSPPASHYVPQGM
# Method in brief: (§1)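 Fragment (200 µM) or vehicle was incubated for 3 h with triplicate HEK293T lysate samples of 495 µg, which were then treated with Biotin-Ahx-Ub-VS at 0.5 µM final for 1 h. Labelled DUBs were enriched on NeutrAvidin, digested with LysC and trypsin, and analysed by diaPASEF LC-MS/MS. Values are average log2 fragment/vehicle ratios from an unpaired t-test on global-median-normalised Spectronaut label-free quantities, using proteins with ≥2 unique peptides.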
# ATXN3 = ATXN3 (UniProt P54252)
# Method in brief: as §1
# BAP1 = target: T2, BAP1 (UniProt Q92560)
# T2 sequence (whole entry): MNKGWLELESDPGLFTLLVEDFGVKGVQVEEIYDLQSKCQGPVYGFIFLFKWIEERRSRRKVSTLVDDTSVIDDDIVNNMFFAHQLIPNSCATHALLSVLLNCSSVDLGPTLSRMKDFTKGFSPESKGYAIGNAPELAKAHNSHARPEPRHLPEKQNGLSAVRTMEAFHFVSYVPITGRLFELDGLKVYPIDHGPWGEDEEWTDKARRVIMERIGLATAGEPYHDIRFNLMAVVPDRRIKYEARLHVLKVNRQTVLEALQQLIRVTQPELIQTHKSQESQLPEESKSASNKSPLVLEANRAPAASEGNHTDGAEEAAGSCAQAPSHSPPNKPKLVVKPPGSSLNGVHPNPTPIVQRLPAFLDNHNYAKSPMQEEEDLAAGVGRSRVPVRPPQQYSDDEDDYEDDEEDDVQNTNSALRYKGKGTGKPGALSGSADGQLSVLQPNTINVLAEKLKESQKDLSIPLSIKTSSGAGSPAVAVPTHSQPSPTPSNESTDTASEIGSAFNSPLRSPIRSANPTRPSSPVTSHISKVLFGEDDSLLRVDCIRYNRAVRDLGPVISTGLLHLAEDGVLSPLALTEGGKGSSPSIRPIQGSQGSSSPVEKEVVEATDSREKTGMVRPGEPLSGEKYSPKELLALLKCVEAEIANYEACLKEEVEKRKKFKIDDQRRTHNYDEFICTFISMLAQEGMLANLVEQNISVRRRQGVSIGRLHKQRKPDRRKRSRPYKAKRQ
# Method in brief: as §1
# EIF3F = EIF3F (UniProt O00303)
# Method in brief: as §1
# EIF3H = EIF3H (UniProt O15372)
# Method in brief: as §1
# FAM105A = target: T3, FAM105A (UniProt Q9NUU6)
# T3 sequence (whole entry): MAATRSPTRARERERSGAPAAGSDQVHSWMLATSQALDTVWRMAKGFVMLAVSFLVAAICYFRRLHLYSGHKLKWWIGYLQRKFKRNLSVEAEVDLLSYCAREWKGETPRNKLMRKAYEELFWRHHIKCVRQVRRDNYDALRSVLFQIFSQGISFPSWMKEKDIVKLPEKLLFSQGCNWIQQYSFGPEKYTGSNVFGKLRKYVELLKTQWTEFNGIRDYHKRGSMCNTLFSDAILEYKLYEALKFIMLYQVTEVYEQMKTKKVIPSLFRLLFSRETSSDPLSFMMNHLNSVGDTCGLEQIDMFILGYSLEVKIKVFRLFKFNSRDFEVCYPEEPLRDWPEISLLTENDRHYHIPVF
# Method in brief: as §1
# OTUB1 = OTUB1 (UniProt Q96FW1)
# Method in brief: as §1
# OTUD4 = target: T4, OTUD4 (UniProt Q01804)
# T4 sequence (whole entry): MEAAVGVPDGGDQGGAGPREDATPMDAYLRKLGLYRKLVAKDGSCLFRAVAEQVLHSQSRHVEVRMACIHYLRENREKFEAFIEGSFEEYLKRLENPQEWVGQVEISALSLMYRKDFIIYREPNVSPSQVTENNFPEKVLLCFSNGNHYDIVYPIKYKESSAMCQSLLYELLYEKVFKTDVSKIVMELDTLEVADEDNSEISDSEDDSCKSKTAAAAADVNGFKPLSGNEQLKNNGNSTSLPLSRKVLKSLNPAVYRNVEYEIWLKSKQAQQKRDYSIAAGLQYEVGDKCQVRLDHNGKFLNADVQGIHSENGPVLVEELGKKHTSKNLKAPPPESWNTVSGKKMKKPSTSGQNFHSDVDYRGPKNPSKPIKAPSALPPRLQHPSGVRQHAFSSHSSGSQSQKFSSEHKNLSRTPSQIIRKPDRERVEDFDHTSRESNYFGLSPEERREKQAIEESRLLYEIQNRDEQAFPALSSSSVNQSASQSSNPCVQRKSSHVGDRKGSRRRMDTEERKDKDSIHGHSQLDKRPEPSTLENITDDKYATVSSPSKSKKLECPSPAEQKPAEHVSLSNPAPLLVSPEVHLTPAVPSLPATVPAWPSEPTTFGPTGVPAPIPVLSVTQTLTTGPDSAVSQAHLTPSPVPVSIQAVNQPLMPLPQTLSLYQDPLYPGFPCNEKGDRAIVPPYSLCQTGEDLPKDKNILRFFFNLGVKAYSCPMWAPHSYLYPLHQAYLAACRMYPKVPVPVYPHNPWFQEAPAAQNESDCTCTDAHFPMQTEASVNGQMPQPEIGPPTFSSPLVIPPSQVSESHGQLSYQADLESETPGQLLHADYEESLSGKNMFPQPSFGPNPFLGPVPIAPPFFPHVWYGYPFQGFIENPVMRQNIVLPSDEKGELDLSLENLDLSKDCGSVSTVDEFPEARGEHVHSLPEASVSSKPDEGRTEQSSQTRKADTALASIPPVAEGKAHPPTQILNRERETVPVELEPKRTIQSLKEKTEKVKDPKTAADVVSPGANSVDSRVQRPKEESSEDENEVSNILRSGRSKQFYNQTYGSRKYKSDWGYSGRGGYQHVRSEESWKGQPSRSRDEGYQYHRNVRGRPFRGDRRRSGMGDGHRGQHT
# Method in brief: as §1
# OTUD5 = target: T5, OTUD5 (UniProt Q96G74)
# T5 sequence (whole entry): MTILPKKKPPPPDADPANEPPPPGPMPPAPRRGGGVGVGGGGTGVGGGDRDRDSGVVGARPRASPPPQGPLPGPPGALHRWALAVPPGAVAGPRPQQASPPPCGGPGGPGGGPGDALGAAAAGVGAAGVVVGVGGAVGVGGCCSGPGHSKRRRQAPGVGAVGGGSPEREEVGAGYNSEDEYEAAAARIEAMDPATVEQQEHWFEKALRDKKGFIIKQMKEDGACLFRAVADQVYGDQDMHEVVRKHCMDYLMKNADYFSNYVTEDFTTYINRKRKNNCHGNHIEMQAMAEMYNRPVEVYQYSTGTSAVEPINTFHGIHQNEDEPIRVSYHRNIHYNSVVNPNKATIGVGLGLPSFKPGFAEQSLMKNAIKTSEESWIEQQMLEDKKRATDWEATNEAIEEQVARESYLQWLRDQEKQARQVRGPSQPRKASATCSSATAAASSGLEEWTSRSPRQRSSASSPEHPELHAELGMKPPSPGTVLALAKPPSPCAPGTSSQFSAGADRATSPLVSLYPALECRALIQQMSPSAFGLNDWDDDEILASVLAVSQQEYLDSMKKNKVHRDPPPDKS
# Method in brief: as §1
# Chain of ATXN3 (P54252 whole entry): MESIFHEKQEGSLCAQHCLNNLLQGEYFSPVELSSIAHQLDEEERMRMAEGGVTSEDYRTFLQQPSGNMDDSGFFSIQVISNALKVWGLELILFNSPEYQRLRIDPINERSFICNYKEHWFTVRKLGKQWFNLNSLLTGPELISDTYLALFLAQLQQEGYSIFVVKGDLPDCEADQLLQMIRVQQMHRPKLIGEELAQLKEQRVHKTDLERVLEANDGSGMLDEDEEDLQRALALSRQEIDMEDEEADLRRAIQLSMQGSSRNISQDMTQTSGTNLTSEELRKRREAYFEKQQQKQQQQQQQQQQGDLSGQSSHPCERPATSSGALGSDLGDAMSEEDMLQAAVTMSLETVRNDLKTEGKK
# Chain of OTUB1 (Q96FW1 whole entry): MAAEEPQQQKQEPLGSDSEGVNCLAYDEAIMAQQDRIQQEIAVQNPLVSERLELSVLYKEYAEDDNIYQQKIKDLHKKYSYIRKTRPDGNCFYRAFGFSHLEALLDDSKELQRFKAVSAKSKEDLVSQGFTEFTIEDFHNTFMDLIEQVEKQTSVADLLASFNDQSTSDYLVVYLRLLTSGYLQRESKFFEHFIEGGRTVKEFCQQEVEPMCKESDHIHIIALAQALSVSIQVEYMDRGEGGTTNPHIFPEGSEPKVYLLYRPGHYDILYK
# Chain of EIF3H (O15372 whole entry): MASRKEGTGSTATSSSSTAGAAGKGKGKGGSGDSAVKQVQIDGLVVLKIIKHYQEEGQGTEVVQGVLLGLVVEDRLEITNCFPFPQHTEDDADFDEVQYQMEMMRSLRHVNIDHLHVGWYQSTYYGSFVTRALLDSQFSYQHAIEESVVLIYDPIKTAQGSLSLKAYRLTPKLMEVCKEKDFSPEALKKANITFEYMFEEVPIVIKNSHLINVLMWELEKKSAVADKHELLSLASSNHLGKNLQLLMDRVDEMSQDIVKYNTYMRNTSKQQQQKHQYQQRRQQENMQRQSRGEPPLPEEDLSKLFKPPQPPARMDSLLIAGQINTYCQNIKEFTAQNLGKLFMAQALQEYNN
# Chain of EIF3F (O00303 whole entry): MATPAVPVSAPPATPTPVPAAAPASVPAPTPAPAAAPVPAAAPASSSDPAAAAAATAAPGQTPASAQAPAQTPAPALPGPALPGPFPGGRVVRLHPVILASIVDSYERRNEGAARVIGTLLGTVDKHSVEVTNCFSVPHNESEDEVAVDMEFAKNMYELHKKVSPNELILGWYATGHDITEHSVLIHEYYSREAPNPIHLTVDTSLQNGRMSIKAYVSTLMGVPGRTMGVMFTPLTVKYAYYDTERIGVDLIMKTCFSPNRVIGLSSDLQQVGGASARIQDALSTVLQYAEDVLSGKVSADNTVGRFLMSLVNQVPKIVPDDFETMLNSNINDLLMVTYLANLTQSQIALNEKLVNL
Structure (SMILES),log2 ratio of Biotin-Ahx-Ub-VS probe labelling (ALG13),log2 ratio of Biotin-Ahx-Ub-VS probe labelling (ATXN3),log2 ratio of Biotin-Ahx-Ub-VS probe labelling (BAP1),log2 ratio of Biotin-Ahx-Ub-VS probe labelling (EIF3F),log2 ratio of Biotin-Ahx-Ub-VS probe labelling (EIF3H),log2 ratio of Biotin-Ahx-Ub-VS probe labelling (FAM105A),log2 ratio of Biotin-Ahx-Ub-VS probe labelling (OTUB1),log2 ratio of Biotin-Ahx-Ub-VS probe labelling (OTUD4),log2 ratio of Biotin-Ahx-Ub-VS probe labelling (OTUD5)
CN(C)C(=O)c1ccc(NC(=O)CCl)cc1,-0.115,-0.241,-3.59 (active),0.168,0.142,0.105,0.31,-0.109,-0.508
O=C(CCl)N1CCN(C(=O)N2CCCCC2)CC1,-1.37 (active),-1.81 (active),-1.46 (active),-0.507,0.266,-0.215,-0.524,-0.638,-1.13 (active)
CC(NC(=O)CCl)c1ccc2[nH]ncc2c1 (centres undefined),0.186,-0.431,-3.42 (active),-0.607,-0.275,-0.234,-0.374,-0.637,-0.509
O=C(CCl)N1c2ccccc2NC(=O)C12CCCC2,-0.0909,-0.311,-0.609,-0.0311,0.277,0.141,-0.478,-0.196,-0.711
CNC(=O)C1CCN(C(=O)CCl)CC1,0.0075,-0.0902,-0.309,-0.0903,0.232,0.31,-0.105,0.0041,-0.381
O=C(CCl)NCc1ccc(N2CCOCC2)nc1,0.174,-0.193,-2.61 (active),-0.156,0.183,0.479,0.0139,-0.539,-0.385
CCN(Cc1ccc(C#N)cc1F)C(=O)CCl,0.0792,-1.1 (active),-0.691,-0.201,0.0146,0.124,-0.377,-0.686,-0.653
Cc1ccc(N(C(=O)CCl)C2C=CS(=O)(=O)C2)cc1 (centres undefined),-0.425,0.116,-0.0645,-0.128,-0.276,0.167,-0.0537,0.0564,-0.00864
Cl.O=C(CCl)N[C@H]1C[C@@H](n2cccn2)C1,-0.266,-0.161,-1.24 (active),-0.862,0.149,-0.138,-0.581,-0.0468,-0.587
Cc1n[nH]c2c1CN(C(=O)CCl)CC2,0.0341,-0.888,-1.1,-0.389,0.366,0.0256,-0.0671,-0.753,-1.05 (active)
N#Cc1ccc(Cl)cc1NC(=O)CCl,-0.187,-0.113,-4.1 (active),-0.13,0.269,-0.217,-0.265,-1.18 (active),-0.589
O=C(CCl)N1CCC(c2ccn[nH]2)C1 (centres undefined),-0.443,-0.622,-0.721,-0.232,0.0161,-0.198,-0.156,-0.303,-0.376
CN(Cc1nc2ccccc2[nH]1)C(=O)CCl.Cl,0.0974,-0.483,-0.482,-0.447,0.225,-0.213,-0.189,0.0195,-0.483
CNC(=O)Cn1cc(NC(=O)CCl)cn1,-0.433,-0.517,-1.67 (active),-0.308,0.0304,-0.125,-0.0242,-0.305,-0.468
O=C(CCl)NCc1noc(C2CC2)n1,0.174,-0.198,-1.08 (active),-0.262,0.143,0.00371,-0.305,-0.405,-0.391
Cl.O=C(CN1CCN(C(=O)CCl)CC1)Nc1ccc(F)cc1,-0.446,-0.144,-0.159,-0.203,0.305,-0.0798,0.137,0.146,-0.0696
